Laboratory results: PubChem BioAssay (Tox21)
Inconclusive results are not listed. Where a call stands in place of a potency, no number is given. Active and inactive are the calls of the source. Calls follow the shape of the dose curve; as a rule, active = well fitted activation curve with a large enough effect; inconclusive = small, poorly fitted or top-dose-only effect; inactive = flat fitted curve, though single readings scatter.

Test: qHTS assay to identify small molecule phospholipidosis (PLD) inducers (AID 1259344)
Settings: HepG2 phospholipidosis, LipidTOX Red imaging, 24 h; series mostly up to 38.3 µM
Outline: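 Cells (HepG2, 900 per well) attach for 4 h, receive LipidTOX Red and compound together, incubate 24 h at 37 C, are fixed 30 min with paraformaldehyde/Hoechst, then imaged at one site per well.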

Row | Compound | Potency
1 | C=CCN1C(=O)C(CC(C)C)NC1=S (configuration not stated) | inactive
2 | O=P(O)(O)CP(=O)(O)O | inactive
3 | C[C@H](NCCc1ccc(O)cc1)[C@H](O)c1ccc(O)cc1 | inactive
4 | O=P(O)(O)C(O)(Cn1ccnc1)P(=O)(O)O | inactive
5 | C[C@@H]1C[C@H]2[C@@H]3C[C@H](F)C4=CC(=O)C=C[C@]4(C)[C@@]3(Cl)[C@@H](O)C[C@]2(C)[C@H]1C(=O)COC(=O)C(C)(C)C | inactive
6 | CC/C=C\C/C=C\C/C=C\C/C=C\C/C=C\CCCC(=O)O | inactive
7 | CC(C)(Oc1ccc(C2CCCc3ccccc32)cc1)C(=O)O (configuration not stated) | inactive
